{"source": "PubChem BioAssay (NCI)", "note": "This is part of a sample that, as a whole, favours compounds with a hit. Of some 83,000 tested, about 20% had one in any assay.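 Growth was measured after 48 h exposure to one concentration of compound in 96-well plates. Values under 10 count as active.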 Unmarked numbers belong to inactive results. Active and inactive are the calls of the source."}
{"tested_on": "MDA-MB-468 breast", "test": "NCI-60 one-dose screen, 48 h (100 = growth as untreated, 0 = no growth, -100 = all killed)", "details": "10 µM unless noted"}
{"compound": "COc1ccc2[nH]c(=O)c(/C=N/Nc3nc(-c4ccccc4)cs3)c(O)c2c1", "growth": "87.6%"}
{"compound": "CN1C(=O)C2(SCC(C(=O)NCC(=O)OC(C)(C)C)N2C(=O)C2CCCCC2)c2ccccc21", "note": "(stereo not given)", "growth": "104%"}
{"compound": "COc1cc(C)c2sc3ccccc3c(=O)c2c1NCCN(C)C", "growth": "49%"}
{"compound": "CS(=O)(=O)c1c(Nc2ccccc2)n[nH]c1N", "growth": "110%"}
{"compound": "CCOc1ccc(NC(=O)c2cc(OC)c(OC)c(OC)c2)cc1", "growth": "8.51% (active)"}
{"compound": "COc1ccc(-c2nn(-c3cccc(NC(=O)c4ccc(N5CCOCC5)c(C(F)(F)F)c4)c3)cc2-c2ccncc2)cc1Cl", "growth": "80.6%"}
{"compound": "CC(=O)CC(c1ccccc1)c1c(C)[nH]c2ccccc12", "note": "(stereo not given)", "growth": "106%"}
{"compound": "CC1CCC(C(C)(C)[N+](C)(C)C)CC1", "note": "(stereo not given)", "growth": "120%"}
{"compound": "CCOC(=O)c1cc(C(=O)c2cc(OC)cc(OC)c2)n2ncc3ccccc3c12", "growth": "8.22% (active)"}
{"compound": "Nc1nc(Nc2ccccc2SSc2ccccc2Nc2nc(N)nc(-c3ccccc3)n2)nc(-c2ccccc2)n1", "growth": "102%"}
{"compound": "CCOC(=O)CNS(=O)(=O)CC(=O)c1ccccc1", "growth": "54.1%"}
{"compound": "CCN(CC)CCOC(=O)N1c2ccccc2Sc2ccccc21", "growth": "96.3%"}
{"compound": "S=c1nn[nH]n1C1CCCCC1", "growth": "125%"}
{"compound": "CCN1C(=O)N(c2ccccc2)C2NC(=S)N(/N=C/C=C/c3ccccc3)C21", "note": "(stereo not given)", "growth": "5.41% (active)"}
{"compound": "Clc1ncnc2scc(C3COc4ccccc4O3)c12", "note": "(stereo not given)", "growth": "-3.8% (active)"}
